# Reference: PubChem BioAssay (NCI)
# About 83,000 compounds went through this panel and 20% of them were active in at least one assay; those are over-represented in the sample as a whole.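 Testing used 96-well plates and a 48-hour single-concentration exposure. Example: -40 means 40% of the starting cells died.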 Calls of active or inactive are those of the source. The calls were made as follows: active = growth percent below 10; inactive = the rest.
# Tested on: HL-60(TB) leukemia
# Test: NCI-60 one-dose screen, 48 h (100 = growth as untreated, 0 = no growth, -100 = all killed)
# Conditions: 10 µM unless noted
row,Compound,growth
1,Nc1c(C(=O)Nc2c(Cl)cccc2Cl)sc2nc3c(cc12)CCCC3,35% (inactive)
2,COc1ccccc1-n1c(-c2cc(O)ccc2C)cn2c3c(=O)[nH]c(=O)n(C)c3nc12,110% (inactive)
3,O=C(Oc1ccccc1Cl)c1ccc(Cl)cc1Cl,106% (inactive)
4,CC/C=C\C[C@H](O)C/C=C1/C(=O)C=C[C@@]1(C)C/C=C\CCCC(=O)OC,98.9% (inactive)
5,CCc1nnc(NC(=O)c2ccoc2COc2ccccc2)s1,19.3% (inactive)
6,C#CC#CC#CC#CC#CC#CC#CC#CC[C@H]1OC[C@H](COC(=O)O[C@@H](C(=O)O[C@H]2C[C@@]3(O)[C@@H](OC(=O)c4ccccc4)[C@@H]4[C@]5(OC(C)=O)CO[C@@H]5C[C@H](O)[C@@]4(C)C(=O)[C@H](OC(C)=O)C(=C2C)C3(C)C)[C@@H](NC(=O)c2ccccc2)c2ccccc2)O1,11.3% (inactive)
7,S=c1[nH]nc(-c2cc3ccc2CCc2ccc(cc2)CC3)n1-c1ccccc1,89.7% (inactive)
8,CN(C)c1ccc(-c2ccc3c(c2)c(-c2ccccc2)nc(=O)n3C)cn1,43.5% (inactive)
9,O=C(C1CCCCC1)[C@@H]1[C@]2(C(=O)NC3CCCCC32)[C@@H]2CCCN2[C@@]12C(=O)NC1CCC(Cl)CC12 (some centres not stated),-65.9% [100 µM] (active)
10,CSc1nnc(-c2cc3c([nH]c4ccccc43)c(-c3cccc(O)c3)n2)n1-c1ccc(C)cc1,-16.1% (active)
11,Cc1cc2c3ccccc3ccc2[n+]2ccccc12,46.2% (inactive)
12,CCOC(=O)c1sc(-c2ccc(OS(=O)(=O)c3cccs3)c(C=O)c2)nc1C,-34.1% (active)
